Source: PubChem (several laboratories)
Most compounds without a hit are left out; they make up all but 4.2% or so of the library.
PfHsp90 yeast 2 = growth inhibition of PfHsp90-expressing yeast, primary screen, antimalarial PfHsp90 inhibitor project, S. cerevisiae, BacTiter-Glo luminescence, single point, set 2; hit rate 0.32% among 310,000; BacTiter-Glo ATP, 48 h; yeast lacking PDR1 and PDR3 efflux regulators; inhibition, % at 9.4 µM; AID 504621, 2011;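 active = every replicate shows inhibition above about 80%, whatever the replicate mean, limit read from the data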;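 note: 0% = DMSO neutral controls and 100% = 20 µM radicicol positive controls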
tim10-1 inh = growth inhibitors of tim10-1 mutant yeast, primary screen, luminescence, uHTS; inhibition, % at 20 µM; AID 463190, 2010; S. cerevisiae tim10-1 ts strain growth, BacTiter-Glo, 24 h; hit rate 2.2% among 330,000;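 active = inhibition of at least 40%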;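 note: mutant grown at 25 °C; 0% = DMSO wells with yeast and 100% = wells holding no yeast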
tim23-1 inh = growth inhibitors of tim23-1 mutant yeast, primary screen, luminescence, uHTS. S. cerevisiae tim23-1 growth, BacTiter-Glo luminescence, 24 h. inhibition, % at 20 µM. hit rate 1.3% among 330,000. AID 463212, 2010;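 active = growth inhibition of the mutant yeast at or above 50%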;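 note: temperature-sensitive mutant grown at 25 °C; plate controls were DMSO-treated mutant yeast for no effect and medium wells lacking yeast for full effect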
NALP1 inh = NALP1 inflammasome inhibitors in reconstituted yeast, colorimetric, S. cerevisiae, triplicate retest; S. cerevisiae NALP1/ASC/caspase-1 growth, X-gal OD620, 72 h; inhibition, % at 10 µM; hit rate 0.61% among 280,000; in the data active = inhibition mostly above about 24%, no sharp cut-off; inactive = mostly below about 32%
NALP3 yeast inh = NALP3 inflammasome inhibitors in reconstituted yeast, primary screen, luminescence, uHTS; Yeast reconstituted NLRP3/ASC/caspase-1, beta-gal luminescence, 24 h; AID 2825, 2010; inhibition, % at 10 µM; hit rate 0.39% among 330,000;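 active = inhibition of 50% or more; inactive = inhibition below 50%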;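 note: plate controls were induced DMSO wells for no effect and uninduced yeast grown without galactose for full effect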
TIM10 inh = growth inhibitors of isogenic TIM10 control yeast, primary screen, counter-screen for tim10-1 yeast inhibitor project, luminescence, uHTS; S. cerevisiae TIM10 strain growth, BacTiter-Glo luminescence, 24 h; inhibition, % at 10 µM; hit rate 1.4% among 330,000;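 active = inhibition of 40% or more at the single tested concentration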;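 note: wild-type TIM10 isogenic control strain grown at permissive 25 °C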
tim10-1 conf = growth inhibitors of tim10-1 mutant yeast, confirmation, single concentration, luminescence, S. cerevisiae; shares compounds with tim10-1 inh; S. cerevisiae tim10-1 ts strain growth, BacTiter-Glo, 24 h; inhibition, % at 20 µM; hit rate 56% among 7,400;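 active = inhibition of yeast growth at or above a set limit in either of two repeat tests at 20 µM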;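 note: tim10-1 mutant grown at permissive 25 °C to find synthetic lethal compounds; 0% = DMSO yeast wells and 100% = medium wells without yeast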
TIM10 conf = growth inhibitors of wild-type TIM10 yeast, confirmation, counter-screen for tim10-1 synthetic lethality project, single concentration, luminescence, S. cerevisiae | AID 463215, 2010 | shares compounds with TIM10 inh | S. cerevisiae tim10 strain growth, BacTiter-Glo luminescence, 24 h | hit rate 63% among 4,600 | inhibition, % at 10 µM;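 active = inhibition of yeast growth at or above a set limit in either of two replicates at 10 µM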;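 note: this counterscreen used the strain with wild-type TIM10; 0% = yeast with DMSO and 100% = medium wells lacking yeast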
Numbers without * were called inactive; . = no result shown.

SMILES	PfHsp90 yeast 2	tim10-1 inh	tim23-1 inh	NALP1 inh	NALP3 yeast inh	TIM10 inh	tim10-1 conf	TIM10 conf
N#CC(OC(=O)c1ccccc1)c1ccccc1 (centres undefined)	-53.0	.	.	.	.	.	.	.
Nc1cc(Cl)ccc1Oc1ccc2ccccc2c1	-18.2	60.6*	28.3	-2.0	17.9	9.0	57.0*	.
O=C(c1ccc([N+](=O)[O-])s1)N1CCN(c2ccccn2)CC1	-4.4	49.2*	45.8	-5.8	4.4	43.9*	47.8*	43.5*
Cc1ccccc1CNC(=O)Cc1ccccc1[N+](=O)[O-]	36.0	9.8	16.1	21.5	12.0	-1.7	.	.
Cc1ccc(NC(=O)Cn2nc(C)c(S(=O)(=O)N(C)C)c2C)cc1C	0.2	-22.8	-0.5	-6.4	11.7	-17.5	.	.
Cc1cc(OCC(O)CN(C)C(=O)C(C)Oc2ccccc2)ccc1Cl (centres undefined)	-2.7	11.5	25.1	0.8	17.3	-1.4	.	.
Fc1cccc(F)c1CSc1nc2ccccc2[nH]1	-15.3	42.6*	32.4	7.9	26.0	35.1	30.0	.
CCC(=O)Nc1ccc(NC(=O)c2ccco2)c(OC)c1	17.4	19.8	20.2	0.8	9.2	8.0	.	.
CCOc1ccc(NC(=O)NNC(=O)c2ccc(CC)s2)cc1	2.7	-49.5	-21.5	12.2	16.1	-25.0	.	.
COc1ccccc1C1=NOC(C)(c2sc(-c3ccc(Cl)cc3)nc2C)C1 (centres undefined)	-2.5	-33.9	-14.5	.	19.6	-26.9	.	.
COc1cc(C(=O)NCC2CCCO2)cc(Br)c1OCc1ccccc1 (centres undefined)	-18.4	30.3	41.1	.	21.5	10.0	.	.
CC1(C)CC(=O)C2=C(C1)Nc1ccccc1N=C2	.	49.4*	46.0	14.6	3.8	40.7*	44.2*	33.6*
COc1c(S(=O)(=O)n2nc(C)cc2C)ccc(Cl)c1Cl	27.7	49.4*	38.4	12.0	-8.5	44.0*	44.3*	42.2*
O=C(Nc1nc(-c2ccccc2)cs1)c1ccc(Br)o1	-2.1	41.1*	49.7	11.1	-40.3	41.2*	47.7*	50.3*
Cc1ccc(S(=O)(=O)CCC(=O)c2ccc(O)cc2O)cc1	36.6	54.4*	48.1	-67.2	-21.6	55.4*	47.1*	49.8*
CCCc1nc2oc3cc(OC)ccc3c(=O)c2c(=O)n1Cc1ccco1	-38.0	22.4	-0.3	12.5	-1.2	-17.4	.	.
COc1ccccc1N1CCN(C(=O)c2ccc3[nH]c4c(c3c2)CC(C)CC4)CC1 (centres undefined)	-30.8	53.1*	23.8	32.4	16.0	48.9*	37.7*	36.5*
COc1ccc(-n2nnnc2-c2ccc(S(C)(=O)=O)cc2Cl)cc1	3.2	6.6	-8.9	1.0	-7.5	-2.1	.	.
Cc1ccc(-c2[nH]nc(N)c2N=Nc2ccccc2C)cc1	-5.7	56.3*	19.8	0.1	28.6	45.1*	-0.4	45.8*
Cc1nc(-c2cccnc2)sc1C(=O)Nc1cccc(C(F)(F)F)c1	-10.8	43.1*	22.1	2.3	5.9	31.4	27.8	.
Cc1cccc(Nc2ncnc3ccc(Br)cc23)c1	-11.0	38.8	45.4	7.7	16.8	28.5	.	.
O=C(c1ccc([N+](=O)[O-])s1)N1CCN(c2ccccc2)CC1	3.4	52.6*	31.4	24.6	11.7	60.1*	47.2*	49.6*
COc1ccc(C(=O)n2nnc3ccccc32)cc1Br	-4.6	52.0*	39.9	-14.5	8.2	40.2*	21.5	0.2
CCCCn1c(SCC(=O)N(C)C2CCS(=O)(=O)C2)nc2cc(S(N)(=O)=O)ccc21 (centres undefined)	-8.0	8.6	9.1	.	-7.6	5.4	.	.
CCn1cc(S(=O)(=O)NCCc2ccccc2OC)cn1	7.3	4.1	-5.6	-5.3	19.4	-2.9	.	.
SMILES	PfHsp90 yeast 2	tim10-1 inh	tim23-1 inh	NALP1 inh	NALP3 yeast inh	TIM10 inh	tim10-1 conf	TIM10 conf
Cc1ccccc1-c1noc(-c2ccc(Cl)cc2)n1	-0.6	20.3	4.1	-9.9	2.9	15.5	.	.
CCCn1c(N)c(N2CCCCC2)c(=O)n(CC(=O)Nc2ccccc2C(F)(F)F)c1=O	-11.7	-1.9	-4.1	.	8.9	-2.4	.	.
Cc1cc(C(=O)CSc2nnc(-c3ccc(Cl)cc3)n2CC2CCCO2)c(C)n1C (centres undefined)	2.9	50.0*	32.6	1.6	-25.2	13.8	34.9*	.
Cc1nc(N)sc1N=Nc1ccc(Br)cc1	-13.6	44.0*	48.2	52.4	27.9	59.5*	28.6*	57.5*
COc1ccc(S(=O)(=O)N2CCCC(C(=O)NCCN3CCOCC3)C2)cc1C (centres undefined)	14.5	5.7	6.5	9.4	-13.1	-9.3	.	.
O=C(NCCC1=CCCCC1)C1CCCN(c2nc3ccccc3o2)C1 (centres undefined)	19.3	49.3*	34.9	-3.4	19.3	14.0	34.6*	.
COc1ccc(/C=N/NC(=O)Cc2ccc(Cl)cc2)cc1OC	-9.8	-12.4	-20.9	-1.2	3.6	31.1	.	.
COc1ccccc1OCCNC(=O)Nc1cc(F)c(F)cc1Cl	-12.7	32.9	33.8	2.4	29.3	18.2	.	.
CCCCS(=O)(=O)/C=C\C=C/S(=O)(=O)CCCC	16.9	69.5*	42.7	125.6*	5.1	58.5*	42.0*	61.1*
Cc1ccc(CSCC(=O)N2CCN(Cc3ccc4c(c3)OCO4)CC2)cc1	11.6	56.8*	38.6	19.0	8.6	41.0*	40.5*	-23.8
Cc1ccc(N2CSC3=C(C#N)C(c4cccs4)CC(=O)N3C2)cc1 (centres undefined)	-15.1	40.2*	16.2	4.1	17.7	0.0	-0.1	.
CCCN(CCC)C1=N/C(=C\c2ccco2)C(=O)N1c1ccccc1	3.2	34.7	47.9	-4.8	9.0	15.5	.	.
CCCN(C(=O)c1cc(C)ccc1C)c1c(N)n(Cc2ccccc2)c(=O)[nH]c1=O	14.7	7.9	9.6	.	-1.0	12.0	.	.
Cc1ccc(Nc2nnc(-c3ccccc3N)o2)cc1C	-0.9	-10.2	7.2	.	20.9	1.5	.	.
